Results on ten molecules are retold here after ChEMBL document CHEMBL3988442, “University of Dundee, Small-Polar-MMV Screening Library” (2021).

Holding throughout (parameters): scale not given: direction of the effect not stated beside the values
Assay [1] concerns the target Protein translocase subunit SecA (Escherichia coli (strain K12)) (UniProt P10408). Briefly: Assay to Identify E. coli SecA ATPase Inhibitors. Format: functional. The conditions noted are these: 30 µM.
The target in assay [2] is T1, Ubiquitin-activating enzyme e1, putative (Leishmania donovani (strain BPK282A1)) (UniProt E9BSI1).
T1 sequence (whole entry): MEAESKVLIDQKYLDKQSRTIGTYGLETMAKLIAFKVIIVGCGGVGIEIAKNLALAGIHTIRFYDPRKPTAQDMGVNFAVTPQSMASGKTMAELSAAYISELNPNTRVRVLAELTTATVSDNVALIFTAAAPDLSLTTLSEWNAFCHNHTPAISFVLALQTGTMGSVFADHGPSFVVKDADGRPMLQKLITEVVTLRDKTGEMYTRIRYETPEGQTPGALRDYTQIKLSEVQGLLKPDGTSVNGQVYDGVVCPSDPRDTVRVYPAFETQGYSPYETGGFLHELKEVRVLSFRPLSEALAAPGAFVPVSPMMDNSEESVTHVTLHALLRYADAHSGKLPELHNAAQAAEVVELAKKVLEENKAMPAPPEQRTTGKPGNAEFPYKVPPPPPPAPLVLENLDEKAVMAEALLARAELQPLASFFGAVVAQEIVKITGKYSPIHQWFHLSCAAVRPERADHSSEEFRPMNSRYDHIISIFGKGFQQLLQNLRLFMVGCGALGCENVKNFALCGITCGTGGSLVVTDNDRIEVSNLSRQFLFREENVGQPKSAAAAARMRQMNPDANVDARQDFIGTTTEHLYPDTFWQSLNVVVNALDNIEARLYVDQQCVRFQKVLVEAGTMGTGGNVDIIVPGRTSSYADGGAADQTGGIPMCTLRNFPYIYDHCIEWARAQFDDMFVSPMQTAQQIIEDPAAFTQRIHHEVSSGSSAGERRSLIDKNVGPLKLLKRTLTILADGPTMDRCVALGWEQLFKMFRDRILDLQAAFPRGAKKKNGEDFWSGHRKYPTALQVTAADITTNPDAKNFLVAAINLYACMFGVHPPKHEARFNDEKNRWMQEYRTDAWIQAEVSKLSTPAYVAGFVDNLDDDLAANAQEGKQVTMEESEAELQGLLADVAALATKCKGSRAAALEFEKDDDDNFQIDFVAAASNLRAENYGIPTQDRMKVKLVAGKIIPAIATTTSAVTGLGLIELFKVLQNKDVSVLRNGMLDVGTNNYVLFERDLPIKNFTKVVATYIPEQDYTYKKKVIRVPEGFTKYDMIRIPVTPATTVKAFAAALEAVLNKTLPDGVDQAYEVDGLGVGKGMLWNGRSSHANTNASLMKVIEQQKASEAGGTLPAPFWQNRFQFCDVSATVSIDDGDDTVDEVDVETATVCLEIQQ
Briefly: Leishmania donovani Ubiquitin Activating Enzyme (LdE1). To be noted: 30 µM. Format: functional.

In assay [3] the target is AMP-activated protein kinase, AMPK (Homo sapiens) (UniProt P54646+O43741+P54619+Q9UGJ0+Q9Y478+Q13131+Q9UGI9). Briefly: AMP-dependent Kinase enzyme assay. An in vitro enzyme assay that detects ADP turnover that is directly proportional to AMPK activity. This uses naive AMPK that is activated during the assay with MK-8722. The conditions noted are these: 30 µM. Format: functional.

In assay [4] the target is Sialic acid-binding Ig-like lectin 9 (Homo sapiens) (UniProt Q9Y336). Briefly: Hs-Siglec9 ALPHAscreen SOP 20170721. The conditions noted are these: 10 µM. Background: Alpha assays give light when donor and acceptor beads are brought close together.
The next assay has as its system Trypanosoma cruzi. Briefly: Trypanosoma cruzi phosphomannomutase and mannose-1-phosphate guanylyltransferase assay. Format: functional. The conditions noted are these: 10 µM.
For assay [5], the target named is T2, Arginase-2, mitochondrial (Homo sapiens) (UniProt P78540).
T2 sequence (whole entry): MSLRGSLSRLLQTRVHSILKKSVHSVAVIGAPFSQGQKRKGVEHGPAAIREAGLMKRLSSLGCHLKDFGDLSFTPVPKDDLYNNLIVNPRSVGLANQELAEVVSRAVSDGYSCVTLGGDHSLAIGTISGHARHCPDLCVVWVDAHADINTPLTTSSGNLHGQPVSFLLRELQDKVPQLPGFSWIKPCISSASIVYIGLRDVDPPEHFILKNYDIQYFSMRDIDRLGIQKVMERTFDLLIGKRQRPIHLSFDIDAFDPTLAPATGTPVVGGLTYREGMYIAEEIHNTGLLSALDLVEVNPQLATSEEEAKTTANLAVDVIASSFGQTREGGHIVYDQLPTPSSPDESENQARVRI
Briefly: in vitro enzyme assay to detect the production of urea directly proportional to the activity of Arginase II. Also: in the data most compounds retested in dose-response had high values. Format: functional. To be noted: 33.3 µM.

Assay [6] has as its target T3, Proteasome subunit beta (Trypanosoma cruzi) (UniProt O96673).
T3 sequence (whole entry): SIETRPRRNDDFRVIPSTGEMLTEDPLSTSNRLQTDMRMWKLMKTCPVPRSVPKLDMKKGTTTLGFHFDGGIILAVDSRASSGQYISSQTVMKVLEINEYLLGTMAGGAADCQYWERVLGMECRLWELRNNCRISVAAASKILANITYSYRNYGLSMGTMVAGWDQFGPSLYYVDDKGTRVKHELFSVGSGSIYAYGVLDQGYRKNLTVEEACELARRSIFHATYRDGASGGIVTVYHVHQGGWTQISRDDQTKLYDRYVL
Briefly: Trypanosoma cruzi proteasome chymotrypsin-like activity (TcProtChymo) assay. Also: in the data most compounds retested in dose-response had high values. Format: functional. The conditions noted are these: 9.37 µM.

Another assay is filed under the species Homo sapiens. Briefly: To identify inhibition of the IFN signalling (Jak-Stat) pathway via expression of an eGFP reporter gene under the control of an IFN-stimulated response element (ISRE) containing MxA promoter. To be noted: 30 µM. Format: functional. For orientation: Reporter assays use an easily measured gene product as a stand-in for the process of interest.

In assay [7] the target is T4, Tyrosyl-tRNA synthetase, putative (Trypanosoma cruzi (strain CL Brener)) (UniProt Q4DSP6).
T4 sequence (whole entry): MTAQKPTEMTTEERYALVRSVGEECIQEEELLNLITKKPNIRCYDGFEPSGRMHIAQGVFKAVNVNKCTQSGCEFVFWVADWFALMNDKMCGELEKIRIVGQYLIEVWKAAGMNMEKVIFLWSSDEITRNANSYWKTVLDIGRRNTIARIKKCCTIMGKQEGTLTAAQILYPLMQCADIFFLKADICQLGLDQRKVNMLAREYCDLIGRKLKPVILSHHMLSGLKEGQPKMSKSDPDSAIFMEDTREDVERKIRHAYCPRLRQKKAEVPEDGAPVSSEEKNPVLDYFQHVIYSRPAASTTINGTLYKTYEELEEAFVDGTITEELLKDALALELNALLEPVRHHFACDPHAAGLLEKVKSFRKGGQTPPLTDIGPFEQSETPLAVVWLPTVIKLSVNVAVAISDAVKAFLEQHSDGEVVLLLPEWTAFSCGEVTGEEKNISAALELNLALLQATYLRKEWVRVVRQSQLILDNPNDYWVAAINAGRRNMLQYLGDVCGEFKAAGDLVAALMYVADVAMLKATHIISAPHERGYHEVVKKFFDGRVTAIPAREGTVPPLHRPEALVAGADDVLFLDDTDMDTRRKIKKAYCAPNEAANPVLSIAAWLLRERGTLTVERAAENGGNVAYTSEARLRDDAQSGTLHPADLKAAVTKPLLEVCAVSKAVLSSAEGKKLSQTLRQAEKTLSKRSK
Briefly: Trypanosoma cruzi tyrosyl tRNA synthetase (TcYRS) _High Tyrosine SOP. Also: in the data most compounds retested in dose-response had high values. Format: functional. To be noted: 30 µM.

Assay [8] concerns the target T4, Tyrosyl-tRNA synthetase, putative (Trypanosoma cruzi (strain CL Brener)). Briefly: Trypanosoma cruzi tyrosyl tRNA synthetase (TcYRS) SOP. Format: functional. To be noted: 30 µM.
In assay [9] the target is Chromo domain-containing protein 1 (Saccharomyces cerevisiae (strain ATCC 204508 / S288c) (Baker's yeast)) (UniProt P32657). Briefly: ScCHD-1 Enzyme Inhibition Assay. Also: in the data most compounds retested in dose-response had high values. To be noted: 30 µM. Format: functional.

Structures are written as SMILES. For some assays here: Entries with a potency or affinity are not part of this list.

Sequence of Protein translocase subunit SecA (Escherichia coli (strain K12)) (P10408 whole entry): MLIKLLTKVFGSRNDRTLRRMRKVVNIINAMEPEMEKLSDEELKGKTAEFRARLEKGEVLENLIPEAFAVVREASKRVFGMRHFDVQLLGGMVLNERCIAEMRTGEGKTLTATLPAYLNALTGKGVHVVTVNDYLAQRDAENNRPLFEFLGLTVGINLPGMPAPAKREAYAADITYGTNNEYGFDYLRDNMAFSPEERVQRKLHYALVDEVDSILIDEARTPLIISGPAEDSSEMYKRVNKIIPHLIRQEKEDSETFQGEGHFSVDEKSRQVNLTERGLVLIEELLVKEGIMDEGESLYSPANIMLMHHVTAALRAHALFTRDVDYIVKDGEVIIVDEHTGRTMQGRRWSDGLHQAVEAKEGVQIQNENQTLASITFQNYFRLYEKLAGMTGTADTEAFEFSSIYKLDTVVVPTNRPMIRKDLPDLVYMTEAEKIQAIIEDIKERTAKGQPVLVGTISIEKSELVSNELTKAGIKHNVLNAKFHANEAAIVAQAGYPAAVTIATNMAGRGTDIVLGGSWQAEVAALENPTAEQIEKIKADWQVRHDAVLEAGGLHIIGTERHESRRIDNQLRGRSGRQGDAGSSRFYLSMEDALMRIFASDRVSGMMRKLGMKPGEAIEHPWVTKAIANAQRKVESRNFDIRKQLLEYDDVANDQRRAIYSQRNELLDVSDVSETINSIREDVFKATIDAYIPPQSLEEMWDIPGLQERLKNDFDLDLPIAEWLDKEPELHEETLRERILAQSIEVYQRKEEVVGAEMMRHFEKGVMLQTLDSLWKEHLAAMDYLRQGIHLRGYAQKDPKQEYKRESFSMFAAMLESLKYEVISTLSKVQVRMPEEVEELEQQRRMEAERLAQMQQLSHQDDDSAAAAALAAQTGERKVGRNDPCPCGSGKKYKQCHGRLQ
Sequence of Sialic acid-binding Ig-like lectin 9 (Homo sapiens) (Q9Y336 whole entry): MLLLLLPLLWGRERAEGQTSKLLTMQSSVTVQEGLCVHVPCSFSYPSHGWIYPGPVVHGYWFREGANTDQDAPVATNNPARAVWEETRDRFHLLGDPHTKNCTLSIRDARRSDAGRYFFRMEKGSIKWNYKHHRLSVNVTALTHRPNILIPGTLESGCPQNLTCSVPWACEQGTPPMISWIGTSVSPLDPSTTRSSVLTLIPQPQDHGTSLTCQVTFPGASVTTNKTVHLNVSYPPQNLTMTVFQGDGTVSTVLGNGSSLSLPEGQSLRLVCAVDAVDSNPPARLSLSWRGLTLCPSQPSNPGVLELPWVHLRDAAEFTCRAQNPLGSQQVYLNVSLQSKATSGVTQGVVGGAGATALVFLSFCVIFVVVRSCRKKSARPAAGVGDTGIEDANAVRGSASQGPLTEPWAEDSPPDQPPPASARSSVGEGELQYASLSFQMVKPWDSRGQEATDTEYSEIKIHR
Sequence of Chromo domain-containing protein 1 (Saccharomyces cerevisiae (strain ATCC 204508 / S288c) (Baker's yeast)) (P32657 whole entry, the tested form may be a part): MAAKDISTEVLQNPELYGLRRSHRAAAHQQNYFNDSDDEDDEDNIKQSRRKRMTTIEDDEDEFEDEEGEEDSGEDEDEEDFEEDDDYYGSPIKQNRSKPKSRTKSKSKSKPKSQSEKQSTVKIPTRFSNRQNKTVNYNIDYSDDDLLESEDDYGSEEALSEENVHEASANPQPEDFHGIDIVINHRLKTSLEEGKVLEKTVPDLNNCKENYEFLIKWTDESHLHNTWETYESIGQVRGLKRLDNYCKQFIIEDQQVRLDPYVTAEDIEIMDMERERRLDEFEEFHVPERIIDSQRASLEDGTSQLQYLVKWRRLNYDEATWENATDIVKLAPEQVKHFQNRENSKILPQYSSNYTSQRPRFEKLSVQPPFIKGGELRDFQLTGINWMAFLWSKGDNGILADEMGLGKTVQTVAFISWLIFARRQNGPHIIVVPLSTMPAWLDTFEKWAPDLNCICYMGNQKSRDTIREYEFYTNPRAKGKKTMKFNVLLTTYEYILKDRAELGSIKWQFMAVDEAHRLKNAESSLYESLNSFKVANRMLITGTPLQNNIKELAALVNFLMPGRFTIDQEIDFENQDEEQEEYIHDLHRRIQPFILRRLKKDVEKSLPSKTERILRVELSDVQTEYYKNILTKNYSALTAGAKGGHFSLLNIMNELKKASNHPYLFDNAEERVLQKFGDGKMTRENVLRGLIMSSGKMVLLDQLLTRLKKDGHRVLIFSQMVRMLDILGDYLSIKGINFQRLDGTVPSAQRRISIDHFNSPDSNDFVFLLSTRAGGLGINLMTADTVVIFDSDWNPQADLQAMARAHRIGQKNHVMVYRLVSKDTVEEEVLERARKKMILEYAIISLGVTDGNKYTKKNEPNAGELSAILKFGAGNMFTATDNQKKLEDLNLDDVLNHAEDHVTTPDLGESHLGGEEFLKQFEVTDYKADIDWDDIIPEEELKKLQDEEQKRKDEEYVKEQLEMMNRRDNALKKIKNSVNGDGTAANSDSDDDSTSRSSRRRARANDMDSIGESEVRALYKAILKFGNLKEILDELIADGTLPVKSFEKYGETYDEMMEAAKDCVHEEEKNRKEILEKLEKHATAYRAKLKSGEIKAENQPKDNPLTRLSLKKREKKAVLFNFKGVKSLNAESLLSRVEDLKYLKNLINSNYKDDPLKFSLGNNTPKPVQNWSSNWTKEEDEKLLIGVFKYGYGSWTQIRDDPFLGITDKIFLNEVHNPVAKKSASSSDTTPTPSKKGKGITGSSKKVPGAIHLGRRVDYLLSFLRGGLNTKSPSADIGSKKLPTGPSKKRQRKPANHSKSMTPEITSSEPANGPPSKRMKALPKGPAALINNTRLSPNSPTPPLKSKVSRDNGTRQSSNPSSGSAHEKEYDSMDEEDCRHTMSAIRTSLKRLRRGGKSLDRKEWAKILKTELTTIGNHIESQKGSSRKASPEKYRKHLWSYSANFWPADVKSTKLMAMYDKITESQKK

Consider `Cc1nc(-c2ccco2)ccc1C(=O)N1CCCC1Cn1cccn1` (stereo not given), for which the Percent Effect was -2.79% in assay [1]; 1.27% in assay [2]; 3.11% in [3]; 2.49% in assay [4]; -0.513% in the assay on Trypanosoma cruzi; 3.66% in [5]. Further, the Percent Effect in [6] is 13.4%; in the assay filed under Homo sapiens it was 7.74%; in [7], 4.17%; in assay [8], 0%; in assay [9], -8.65%.
For the molecule `CC(=O)Nc1nc(C(=O)N2CCCC2c2noc(C)n2)cs1` (stereo not given), the Percent Effect is -6.47% in [1]; -5.2% in [2]; 10.4% in [3]; -6.87% in assay [4]; -7.12% in the assay on Trypanosoma cruzi; 2.13% in assay [5]. For the same molecule, the Percent Effect in assay [6] is -2.2%; in the assay listed under Homo sapiens it was 22.6%; in assay [7], -1.94%; in [8], -17.1%; in assay [9] it was -6.82%.
For `CCOCCC(=O)Nc1cccc(Oc2ccccn2)c1`, the Percent Effect is -5.45% in assay [1]; 0% in [2]; -0.587% in assay [3]; 2.14% in assay [4]; 0.487% in the assay with Trypanosoma cruzi; 2.37% in assay [5]. Further, the Percent Effect in [6] was 0.288%; in the assay filed under Homo sapiens it was -0.792%; in assay [7], 0%; in assay [8], -5.2%; in assay [9] it was 6.72%.
In the case of `CCN1CC(C(=O)NC(C)(C)CNC(=O)OC(C)(C)C)CC1=O` (stereo not given), the Percent Effect in [1] is -5.66%; in [2], 8.11%; in assay [3], -1.21%; in [4], 20.7%; in the assay on Trypanosoma cruzi, -1.66%; in assay [5] it was 4.22%. For the same molecule, the Percent Effect was 7.47% in assay [6]; -16.6% in the assay filed under Homo sapiens; 4.3% in [7]; 8.64% in [8]; -4.86% in [9].
Turning to `O=C(c1ccc(-n2cccn2)nc1)N1CCCN(c2cccnn2)CC1`, the Percent Effect is -2.01% in [1]; 0% in assay [2]; 6.8% in assay [3]; -1.08% in [4]; -6.76% with Trypanosoma cruzi; 1.47% in assay [5]. Further, the Percent Effect was 13% in assay [6]; -7.18% in the assay listed under Homo sapiens; -0.952% in assay [7]; 0% in assay [8]; -11.3% in assay [9].
For the molecule `Cc1nc(C)n(CC2CCCN2CC(=O)Nc2cc(C(C)C)no2)n1` (stereo not given), the Percent Effect in assay [1] was -3.86%; in assay [2] it was 18.4%; in assay [3] it was -3.35%; in assay [4], 10.4%; in the assay with Trypanosoma cruzi, 1.03%; in [5] it was -0.36%. The Percent Effect in assay [6] is 8.21%; in the assay listed under Homo sapiens it was 22.5%; in assay [7], 4.43%; in [8], 16.1%; in assay [9], -3.86%.
As to `O=C(c1cncc(Br)c1)N1CCC(O)(Cn2ccc3ccncc32)CC1`, the Percent Effect in assay [1] was 1.79%; in assay [2], 1.35%; in assay [3], 12.2%; in assay [4] it was -0.489%; with Trypanosoma cruzi, -7.91%; in assay [5], 1.62%. The Percent Effect in assay [6] is 9.52%; in the assay listed under Homo sapiens, 9.61%; in assay [7] it was 1.07%; in [8], 1.3%; in assay [9] it was -12.2%.
On to `Cc1nc(CN2CCCn3c(nc(Cn4ccnc4)cc3=O)C2)cs1`, for which the Percent Effect in [1] was -3.95%; in assay [2] it was 12%; in assay [3], 7.35%; in [4], 0.752%; in the assay on Trypanosoma cruzi, -0.393%; in [5] it was 1.23%. Also, the Percent Effect is 5.36% in assay [6]; -26.2% in the assay listed under Homo sapiens; -1.06% in [7]; 0% in assay [8]; -4.76% in assay [9].
With `COc1ccccc1CNC(=O)Cn1ncc2c1c(C)nn2C`, the Percent Effect in [1] was -2.51%; in [2] it was 6.67%; in assay [3], 1.32%; in assay [4], 6.52%; in the assay with Trypanosoma cruzi, -7.86%; in assay [5] it was -15%. Also, the Percent Effect in assay [6] is 12.8%; in the assay listed under Homo sapiens, -0.504%; in assay [7], 5.29%; in [8] it was 7.69%; in assay [9] it was -9.43%.
As for `Cn1cnc(S(=O)(=O)NCCCN2CCOCC2)c1Cl`, the Percent Effect in assay [1] is -3.33%; in [2], 2.7%; in [3], -5.32%; in [4], -2.1%; in the assay on Trypanosoma cruzi, -10.5%; in assay [5] it was 26.1%. Also, the Percent Effect in assay [6] is 7.21%; in the assay listed under Homo sapiens it was 16.1%; in [7], 4.43%; in [8] it was 3.7%; in [9], -8.3%.
